# Targets with a hit are over-represented here; the source holds about 7,900 in all. About 0.6% of all pairs of compound and target were hits. A number with no mark means an inactive call.
# Assays:
# Experiment in all cases: log2 fold change, soluble protein after heating vs DMSO (PISA); higher = thermal stabilisation; K562 cells, 10 uM, 30 min; active = over 0.2 and 3.5 SD of the protein, either way, in both replicates (recomputed)
# [1] = compound: COC1=CC=C(C=C1)CN2C=CC3=C2C=C(C=C3)C(=O)NO
# Method in brief: (§1)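 K562 cells at 2×10^6 cells/mL were treated with 10 μM compound for 30 min. Aliquots were heated for 3 min across 48°C-58°C, pooled, and extracted in PBS with 0.5% NP-40 at 4°C; soluble protein was the supernatant after 21,000xg for 90 min. Soluble protein was quantified by TMTpro 16plex LC-MS/MS with channel sums equalised, and reported as log2 fold change in thermal stability against DMSO controls, with values from duplicates.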
# filanesib = compound: CON(C)C(=O)N1N=C(c2cc(F)ccc2F)S[C@@]1(CCCN)c1ccccc1 [filanesib]
# Method in brief: as §1
# zotarolimus = compound: CO[C@H]1C[C@@H]2CC[C@@H](C)[C@@](O)(O2)C(=O)C(=O)N2CCCC[C@H]2C(=O)O[C@H]([C@H](C)C[C@@H]2CC[C@H](n3cnnn3)[C@H](OC)C2)CC(=O)[C@H](C)/C=C(\C)[C@@H](O)[C@@H](OC)C(=O)[C@H](C)C[C@H](C)/C=C/C=C/C=C/1C [zotarolimus]
# Method in brief: as §1
# idasanutlin = compound: COc1cc(C(=O)O)ccc1NC(=O)[C@@H]1N[C@@H](CC(C)(C)C)[C@](C#N)(c2ccc(Cl)cc2F)[C@H]1c1cccc(Cl)c1F [idasanutlin]
# Method in brief: as §1
# alisertib = compound: COc1cc(Nc2ncc3c(n2)-c2ccc(Cl)cc2C(c2c(F)cccc2OC)=NC3)ccc1C(=O)O [alisertib]
# Method in brief: as §1
# [2] = compound: COc1cc2nc(-c3cc(F)ccc3O)nc(N[C@@H]3CNC[C@H]3C(C)(C)O)c2cc1OC
# Method in brief: as §1
# gefitinib = compound: COc1cc2ncnc(Nc3ccc(F)c(Cl)c3)c2cc1OCCCN1CCOCC1 [gefitinib]
# Method in brief: as §1
# [3] = compound: COc1cccc2cc(-c3nc([C@H]4CC[C@H](C(=O)O)CC4)n4ncnc(N)c34)[nH]c12
# Method in brief: as §1
# lapatinib = compound: CS(=O)(=O)CCNCc1ccc(-c2ccc3ncnc(Nc4ccc(OCc5cccc(F)c5)c(Cl)c4)c3c2)o1 [lapatinib]
# Method in brief: as §1
# pictilisib = compound: CS(=O)(=O)N1CCN(Cc2cc3nc(-c4cccc5[nH]ncc45)nc(N4CCOCC4)c3s2)CC1 [pictilisib]
# Method in brief: as §1
# [4] = compound: CS(=O)(=O)c1ccc(-c2cnc(N)c(C(=O)Nc3ccccc3)n2)cc1
# Method in brief: as §1
# crizotinib = compound: C[C@@H](Oc1cc(-c2cnn(C3CCNCC3)c2)cnc1N)c1c(Cl)ccc(F)c1Cl [crizotinib]
# Method in brief: as §1
# [5] = compound: C[C@@H]1COCCN1C2=NC(=NC(=C2)C3(CC3)S(=O)(=O)C)C4=C5C=CNC5=CC=C4
# Method in brief: as §1
# [6] = compound: C[C@H](C1=CC=C(C=C1)C(=O)NC2=C3C=CNC3=NC=C2)N
# Method in brief: as §1
# duvelisib = compound: C[C@H](Nc1ncnc2nc[nH]c12)c1cc2cccc(Cl)c2c(=O)n1-c1ccccc1 [duvelisib]
# Method in brief: as §1
# gandotinib = compound: Cc1cc(Nc2cc(CN3CCOCC3)c3nc(C)c(Cc4ccc(Cl)cc4F)n3n2)n[nH]1 [gandotinib]
# Method in brief: as §1
# tozasertib = compound: Cc1cc(Nc2cc(N3CCN(C)CC3)nc(Sc3ccc(NC(=O)C4CC4)cc3)n2)n[nH]1 [tozasertib]
# Method in brief: as §1
# [7] = compound: Cc1cc(SCc2sc(-c3ccc(C(F)(F)F)cc3)nc2C)ccc1OCC(=O)O
# Method in brief: as §1
# doramapimod = compound: Cc1ccc(-n2nc(C(C)(C)C)cc2NC(=O)Nc2ccc(OCCN3CCOCC3)c3ccccc23)cc1 [doramapimod]
# Method in brief: as §1
# ispinesib = compound: Cc1ccc(C(=O)N(CCCN)[C@@H](c2nc3cc(Cl)ccc3c(=O)n2Cc2ccccc2)C(C)C)cc1 [ispinesib]
# Method in brief: as §1
# UniProt O00628, sequence (O00628 whole entry, looked up): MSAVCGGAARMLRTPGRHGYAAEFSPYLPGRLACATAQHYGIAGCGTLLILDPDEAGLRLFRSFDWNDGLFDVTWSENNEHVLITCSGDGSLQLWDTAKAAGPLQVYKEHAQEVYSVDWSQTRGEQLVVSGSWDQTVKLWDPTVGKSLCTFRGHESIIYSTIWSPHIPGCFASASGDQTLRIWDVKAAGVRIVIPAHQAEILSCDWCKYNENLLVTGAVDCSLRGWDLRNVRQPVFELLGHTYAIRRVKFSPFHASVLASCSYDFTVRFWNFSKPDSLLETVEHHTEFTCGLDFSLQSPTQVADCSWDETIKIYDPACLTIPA
# UniProt P46019, sequence (P46019 whole entry, looked up): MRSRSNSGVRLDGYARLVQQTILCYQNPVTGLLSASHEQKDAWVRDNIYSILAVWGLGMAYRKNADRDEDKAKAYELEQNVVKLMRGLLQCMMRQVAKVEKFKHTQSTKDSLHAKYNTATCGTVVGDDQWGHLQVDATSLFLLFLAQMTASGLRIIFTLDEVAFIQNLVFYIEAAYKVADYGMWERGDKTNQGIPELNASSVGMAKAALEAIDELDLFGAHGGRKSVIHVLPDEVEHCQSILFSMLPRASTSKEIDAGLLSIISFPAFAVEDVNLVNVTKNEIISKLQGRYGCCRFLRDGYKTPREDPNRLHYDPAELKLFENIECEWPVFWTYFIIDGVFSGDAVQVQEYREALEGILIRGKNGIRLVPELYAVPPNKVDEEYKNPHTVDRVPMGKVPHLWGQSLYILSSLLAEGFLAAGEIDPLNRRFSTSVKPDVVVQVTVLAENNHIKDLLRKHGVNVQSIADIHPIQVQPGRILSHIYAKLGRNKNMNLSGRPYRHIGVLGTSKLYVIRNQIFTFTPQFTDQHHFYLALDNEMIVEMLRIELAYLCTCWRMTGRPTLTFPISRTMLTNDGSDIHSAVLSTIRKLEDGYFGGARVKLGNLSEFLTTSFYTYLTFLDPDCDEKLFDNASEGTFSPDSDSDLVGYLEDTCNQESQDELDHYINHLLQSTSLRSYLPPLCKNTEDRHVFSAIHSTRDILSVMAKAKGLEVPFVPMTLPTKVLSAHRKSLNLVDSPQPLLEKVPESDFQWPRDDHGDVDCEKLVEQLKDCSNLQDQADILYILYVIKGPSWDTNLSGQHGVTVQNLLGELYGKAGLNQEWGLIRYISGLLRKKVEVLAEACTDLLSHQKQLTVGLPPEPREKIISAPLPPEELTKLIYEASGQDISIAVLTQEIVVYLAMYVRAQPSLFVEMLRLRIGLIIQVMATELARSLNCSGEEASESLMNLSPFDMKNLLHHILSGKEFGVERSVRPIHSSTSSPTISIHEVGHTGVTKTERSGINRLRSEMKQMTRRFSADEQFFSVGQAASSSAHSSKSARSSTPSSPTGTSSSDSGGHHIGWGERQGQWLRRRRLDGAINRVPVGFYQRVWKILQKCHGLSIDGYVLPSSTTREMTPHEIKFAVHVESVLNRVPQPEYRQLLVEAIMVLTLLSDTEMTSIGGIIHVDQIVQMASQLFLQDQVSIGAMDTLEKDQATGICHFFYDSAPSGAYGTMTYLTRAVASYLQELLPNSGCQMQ
# UniProt Q9NR12, sequence (Q9NR12 whole entry, looked up): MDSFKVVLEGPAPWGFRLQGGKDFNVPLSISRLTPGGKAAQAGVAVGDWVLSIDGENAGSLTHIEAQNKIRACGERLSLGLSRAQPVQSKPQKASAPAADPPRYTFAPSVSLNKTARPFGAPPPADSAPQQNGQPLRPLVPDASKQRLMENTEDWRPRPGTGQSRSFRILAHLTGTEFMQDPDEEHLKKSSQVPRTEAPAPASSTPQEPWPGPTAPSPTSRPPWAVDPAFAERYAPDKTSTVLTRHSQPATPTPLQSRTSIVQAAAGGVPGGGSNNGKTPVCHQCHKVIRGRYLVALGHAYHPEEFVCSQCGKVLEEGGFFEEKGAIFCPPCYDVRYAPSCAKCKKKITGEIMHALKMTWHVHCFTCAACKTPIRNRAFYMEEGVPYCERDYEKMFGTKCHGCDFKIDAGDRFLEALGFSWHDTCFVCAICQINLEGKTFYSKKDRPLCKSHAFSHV
# UniProt Q7RTV0, sequence (Q7RTV0 whole entry, looked up): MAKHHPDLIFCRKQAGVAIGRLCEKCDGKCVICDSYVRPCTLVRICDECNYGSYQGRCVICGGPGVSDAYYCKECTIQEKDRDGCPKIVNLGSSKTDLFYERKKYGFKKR
# UniProt Q6L8Q7, sequence (Q6L8Q7 whole entry, looked up): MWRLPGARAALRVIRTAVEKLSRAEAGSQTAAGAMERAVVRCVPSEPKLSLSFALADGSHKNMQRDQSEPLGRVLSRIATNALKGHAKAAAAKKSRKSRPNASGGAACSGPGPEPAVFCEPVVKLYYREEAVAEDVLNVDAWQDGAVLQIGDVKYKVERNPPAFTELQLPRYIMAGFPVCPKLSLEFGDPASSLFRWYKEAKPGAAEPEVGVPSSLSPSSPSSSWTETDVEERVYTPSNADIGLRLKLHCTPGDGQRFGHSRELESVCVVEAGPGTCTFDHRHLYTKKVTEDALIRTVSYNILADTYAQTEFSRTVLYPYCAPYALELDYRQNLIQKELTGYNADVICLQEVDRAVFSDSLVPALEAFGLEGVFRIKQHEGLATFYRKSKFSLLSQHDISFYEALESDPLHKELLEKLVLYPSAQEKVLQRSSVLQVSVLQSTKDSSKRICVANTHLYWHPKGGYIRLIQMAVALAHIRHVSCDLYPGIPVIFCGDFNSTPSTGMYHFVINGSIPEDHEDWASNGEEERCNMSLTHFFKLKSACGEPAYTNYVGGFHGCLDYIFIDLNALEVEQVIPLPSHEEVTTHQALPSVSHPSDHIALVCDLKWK
# UniProt Q9UNM6, sequence (Q9UNM6 whole entry, looked up): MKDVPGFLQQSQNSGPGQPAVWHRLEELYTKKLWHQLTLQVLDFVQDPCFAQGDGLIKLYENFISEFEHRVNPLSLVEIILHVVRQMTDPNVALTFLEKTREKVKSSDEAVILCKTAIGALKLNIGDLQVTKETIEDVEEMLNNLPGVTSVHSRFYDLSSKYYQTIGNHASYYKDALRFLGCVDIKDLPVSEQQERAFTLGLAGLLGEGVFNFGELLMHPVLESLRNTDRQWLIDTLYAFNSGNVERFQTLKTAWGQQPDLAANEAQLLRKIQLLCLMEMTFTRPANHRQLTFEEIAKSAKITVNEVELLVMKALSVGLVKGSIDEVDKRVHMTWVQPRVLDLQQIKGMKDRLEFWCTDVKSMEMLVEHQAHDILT
# UniProt O75439, sequence (O75439 whole entry, looked up): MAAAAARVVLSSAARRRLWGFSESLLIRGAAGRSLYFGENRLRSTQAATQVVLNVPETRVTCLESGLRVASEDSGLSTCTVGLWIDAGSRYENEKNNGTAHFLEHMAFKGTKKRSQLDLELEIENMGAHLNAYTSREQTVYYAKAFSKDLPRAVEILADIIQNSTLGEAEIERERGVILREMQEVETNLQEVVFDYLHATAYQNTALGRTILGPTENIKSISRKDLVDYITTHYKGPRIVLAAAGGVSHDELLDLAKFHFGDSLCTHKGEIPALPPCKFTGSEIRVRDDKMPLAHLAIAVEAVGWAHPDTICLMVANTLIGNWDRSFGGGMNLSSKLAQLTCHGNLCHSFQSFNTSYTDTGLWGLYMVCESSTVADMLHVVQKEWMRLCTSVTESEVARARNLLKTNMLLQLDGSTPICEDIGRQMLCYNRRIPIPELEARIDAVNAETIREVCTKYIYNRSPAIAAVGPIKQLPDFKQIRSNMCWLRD
# UniProt O00231, sequence (O00231 whole entry, looked up): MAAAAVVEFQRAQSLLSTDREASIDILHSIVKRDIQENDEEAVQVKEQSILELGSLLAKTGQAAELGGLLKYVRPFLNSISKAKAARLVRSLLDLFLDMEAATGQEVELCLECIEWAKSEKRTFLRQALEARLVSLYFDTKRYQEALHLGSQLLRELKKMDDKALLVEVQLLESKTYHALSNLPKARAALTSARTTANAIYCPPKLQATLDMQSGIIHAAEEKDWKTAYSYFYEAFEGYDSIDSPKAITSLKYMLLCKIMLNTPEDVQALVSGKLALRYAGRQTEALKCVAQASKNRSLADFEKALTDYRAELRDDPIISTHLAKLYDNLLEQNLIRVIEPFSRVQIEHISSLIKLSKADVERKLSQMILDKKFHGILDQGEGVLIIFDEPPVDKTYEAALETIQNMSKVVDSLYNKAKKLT
# UniProt O00233, sequence (O00233 whole entry, looked up): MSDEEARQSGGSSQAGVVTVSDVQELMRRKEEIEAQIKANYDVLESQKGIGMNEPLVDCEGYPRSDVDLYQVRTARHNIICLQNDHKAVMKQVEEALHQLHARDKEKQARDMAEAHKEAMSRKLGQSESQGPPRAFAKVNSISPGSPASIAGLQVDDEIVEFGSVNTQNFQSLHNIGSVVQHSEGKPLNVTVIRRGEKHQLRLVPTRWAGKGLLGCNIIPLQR
Target,log2 fold change [1],log2 fold change (filanesib),log2 fold change (zotarolimus),log2 fold change (idasanutlin),log2 fold change (alisertib),log2 fold change [2],log2 fold change (gefitinib),log2 fold change [3],log2 fold change (lapatinib),log2 fold change (pictilisib),log2 fold change [4],log2 fold change (crizotinib),log2 fold change [5],log2 fold change [6],log2 fold change (duvelisib),log2 fold change (gandotinib),log2 fold change (tozasertib),log2 fold change [7],log2 fold change (doramapimod),log2 fold change (ispinesib)
PHF5A (UniProt Q7RTV0),0.014,0.087,-0.024,0.056,-0.033,0.067,0.003,0.026,-0.051,0.071,0.013,0.074,-0.061,-0.072,0,-0.009,0.043,-0.031,-0.093,0.094
PHKA1 (UniProt P46020),0.046,0.076,-0.024,-0.518 (active),-0.223,0.265,-0.017,0.034,-0.109,0.049,-0.036,-0.05,-0.048,0.189,-0.074,-0.015,0.279,0.075,0.037,-0.07
PSMD13 (UniProt Q9UNM6),-0.127,0.095,0.009,-0.054,-0.04,-0.025,-0.026,-0.05,0.038,-0.01,0.048,0.008,-0.012,0.092,-0.028,-0.016,0.062,0.052,0.026,-0.008
PIP4K2C (UniProt Q8TBX8),0.058,-0.025,-0.021,-0.186,-0.021,0.866 (active),0.115,0.684,-0.043,0.134,1.06 (active),-0.058,0.042,0.063,0.047,0.033,0.018,0.057,-0.044,0.009
PSMD9 (UniProt O00233),-0.028,-0.053,-0.021,0.005,-0.074,0.056,-0.013,-0.005,-0.021,-0.261 (active),-0.041,-0.069,0.022,-0.059,0.038,-0.018,-0.03,-0.026,0.001,0.016
PTP4A1 (UniProt Q93096),0.009,-0.088,0.05,0.089,-0.129,-0.267 (active),0.033,0.04,0.024,0.068,0.04,0.036,-0.006,-0.094,-0.013,-0.116,0.018,-0.039,-0.037,0.039
PMPCB (UniProt O75439),-0.046,0.036,0.047,-0.122,-0.078,0.046,0.006,0.008,-0.054,-0.012,0.012,0.015,0.054,-0.081,0.055,-0.096,-0.019,-0.019,0.009,-0.034
PUF60 (UniProt Q9UHX1),0.007,0.087,0.026,0.022,-0.05,-0.028,0.014,0.008,0.063,0,-0.012,0.031,0.025,-0.199,0.01,-0.09,0.081,0.056,-0.041,0.039
PHKA2 (UniProt P46019),-0.17,-0.055,0.022,-0.104,-0.067,0.064,-0.006,0.025,-0.037,0.078,-0.247,-0.076,0.051,-0.108,0.022,-0.083,-0.052,0.071,0.053,-0.013
PSMD11 (UniProt O00231),0.018,-0.011,0.028,0.004,-0.058,-0.052,-0.043,-0.071,0.086,0.003,0.036,-0.024,-0.035,0.074,-0.04,0.046,0.08,0.07,0.013,0.045
PRKCA (UniProt P17252),-0.005,-0.066,0.008,0.01,-0.019,0.057,-0.002,0.017,-0.027,0.055,-0.023,-0.081,0.044,-0.041,0.158,-0.227,-0.052,0.232,0.01,-0.112
PEX7 (UniProt O00628),0.013,-0.063,0.058,-0.002,-0.01,-0.09,-0.003,0.072,-0.032,0.055,-0.011,-0.037,0.121,0.024,0.04,-0.005,-0.042,0.145,0.002,-0.078
PGGHG (UniProt Q32M88),-0.022,0.073,0.024,0.162,-0.123,0.082,-0.062,0.041,-0.08,0.042,0.019,-0.01,0.003,0.175,0.073,-0.039,-0.108,0.049,0.048,0.05
PDE12 (UniProt Q6L8Q7),0.359 (active),-0.052,0.044,-0.052,-0.051,0.014,-0.01,-0.003,-0.007,0.074,0.047,0.032,0.088,-0.133,0.069,0.027,-0.007,0,-0.027,0.065
POP1 (UniProt Q99575),0.025,-0.023,0.033,-0.009,-0.054,-0.109,0.012,0.021,0.084,-0.01,-0.034,0.02,-0.023,-0.05,-0.005,0.012,0.009,-0.041,0.016,0.039
PDLIM7 (UniProt Q9NR12),0.055,0.014,0.014,-0.042,-0.06,0.03,-0.104,0.012,0.012,-0.046,-0.01,-0.075,-0.002,-0.05,0.019,0.026,-0.002,0.004,0.012,-0.075
